Only some compounds are listed: those with a hit (about 1.4% of all), similar ones and a draw of the others.
A3A deaminase: inhibitors of human APOBEC3A DNA deaminase; recombinant A3A, FAM/TAMRA ssDNA deamination fluorescence; inhibition, % at 20 µM; hit rate 0.41% among 330,000; AID 493011;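 active means at least 40% inhibition at 20 µM here, with at most 30% in a related deaminase screen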;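 further: plate controls were A3A with DMSO for no effect and wells lacking A3A enzyme for full effect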
Target sequence (P31941 whole entry, looked up): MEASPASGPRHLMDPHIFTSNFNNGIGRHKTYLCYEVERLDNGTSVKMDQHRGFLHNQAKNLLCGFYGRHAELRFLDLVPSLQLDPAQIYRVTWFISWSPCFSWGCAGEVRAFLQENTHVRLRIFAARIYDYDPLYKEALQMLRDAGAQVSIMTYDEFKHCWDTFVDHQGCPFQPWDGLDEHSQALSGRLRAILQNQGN
FAS-TE inh: FAS thioesterase (human) inhibition; AID 602261; inhibition, % at 15 µM; P49327; recombinant FAS-TE, OMFH fluorogenic substrate, fluorescence endpoint; hit rate 0.67% among 360,000;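 active means compounds whose normalised, plate-corrected inhibition of enzyme fluorescence in the single-dose primary screen is 50% or more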;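 further: 0% = DMSO with enzyme and 100% = substrate without enzyme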
NPR2 activator: GC-B (human) receptor activation; hit rate 0.11% among 370,000; activation, % at 10 µM; AID 1920062; P20594; HEK293-GC-B cells, CNP EC30, cGMP TR-FRET; 0% at EC30 CNP, 100% saturating CNP;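 active means activation at 10 µM reaching about 35% in either raw or pattern-adjusted values, limit read from the data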
APOBEC3G inh: blocks human APOBEC3G single-stranded DNA deamination | recombinant A3G, ssDNA deamination FAM/TAMRA fluorescence | AID 493012 | inhibition, % at 20 µM | Q9HC16 | hit rate 0.28% among 330,000;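 active means inhibition of at least 40% at 20 µM, with no more than 30% in the related APOBEC3A deaminase screen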;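 further: plate controls were DMSO wells with A3G for no effect and wells lacking A3G enzyme for full effect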
Target sequence (Q9HC16 whole entry, looked up): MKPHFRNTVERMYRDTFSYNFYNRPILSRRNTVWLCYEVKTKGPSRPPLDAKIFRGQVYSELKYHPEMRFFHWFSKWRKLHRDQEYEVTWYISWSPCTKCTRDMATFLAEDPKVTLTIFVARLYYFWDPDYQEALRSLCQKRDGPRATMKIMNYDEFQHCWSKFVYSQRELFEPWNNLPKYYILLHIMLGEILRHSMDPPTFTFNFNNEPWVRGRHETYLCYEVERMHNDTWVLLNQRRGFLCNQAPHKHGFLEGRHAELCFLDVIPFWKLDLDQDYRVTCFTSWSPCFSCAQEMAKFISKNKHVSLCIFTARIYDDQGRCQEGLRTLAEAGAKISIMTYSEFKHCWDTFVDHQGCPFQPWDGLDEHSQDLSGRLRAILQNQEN
NPR1 activator: GC-A (human) enzyme activation | HEK293 GC-A cells, cGMP TR-FRET, EC30 ANP; 0% at EC30 ANP, 100% saturating ANP | activation, % at 10 µM | hit rate 0.14% among 370,000; in the data active means activation above about 40%
FAS-TE conf: FAS thioesterase (human) inhibition, confirmation; recombinant FAS-TE, OMFH fluorogenic substrate, fluorescence; inhibition, % at 15 µM; hit rate 45% among 2,300; shares compounds with FAS-TE inh;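 active means compounds inhibiting the enzyme by at least 50% at 15 µM in any one of the replicates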;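 further: 0% = enzyme with DMSO only and 100% = wells lacking enzyme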
The depositor's hits bear a star; . = not tested or not shown.

SMILES | A3A deaminase | FAS-TE inh | NPR2 activator | APOBEC3G inh | NPR1 activator | FAS-TE conf
CCCC[C@@H]1C(=O)N2N=Cc3cscc3[C@H]2N2N=Cc3cscc3[C@@H]12 | . | . | -15 | . | -11 | .
CCOC1=C2[C@H](c3ccccc3F)N(S(=O)(=O)c3ccc(C)cc3)C[C@H]2n2c(=O)n(-c3ccccc3)c(=O)n2C1 | . | 75* | -16 | . | -2 | 8
CC(C)(C)OC(=O)[C@H](Cc1ccccc1)NC(=O)c1nc[nH]c1C(=O)N[C@@H](Cc1ccccc1)C(=O)OC(C)(C)C | 2 | 13 | 5 | -4 | -3 | .
Cc1ccc([N+](=O)[O-])cc1S(=O)(=O)Nc1ccc(-c2ccc(N3CCCC3)nn2)cc1 | -2 | 54* | -3 | -2 | -6 | 51*
CCS(=O)(=O)c1ccc2oc(Nc3ccc(C(C)(C)C)cc3)nc2c1 | 2 | 76* | -1 | -4 | -2 | 52*
Cc1cc(Cl)ccc1NC(=O)CCC(=O)N/N=C/c1cc([N+](=O)[O-])ccc1O | -3 | 55* | 0 | -9 | 4 | 70*
C[C@@H](CO)N(Cc1cn(Cc2ccccc2)nn1)S(=O)(=O)c1ccccc1Br | . | . | -1 | . | 2 | .
Cc1ccc(C(C)C)cc1NC(=O)Nc1ccc([N+](=O)[O-])cc1 | 1 | 40 | -4 | -2 | 3 | .
Cc1nn(-c2ccccc2)c(N2CCCC2)c1/C=N/NC(=O)c1cccc(S(=O)(=O)Nc2ccc(Cl)cc2)c1 | 0 | 50* | -5 | -8 | -7 | 20
CN(C(=O)c1cccc(NC(=O)Cc2ccc([N+](=O)[O-])cc2)c1)C1CCCCC1 | -3 | 32 | -2 | -6 | -1 | .
C[C@H]1CN([C@@H](C)CO)C(=O)c2cccc(NC(=O)Nc3ccc(C(F)(F)F)cc3)c2O[C@@H]1CN(C)S(=O)(=O)c1ccc(Cl)cc1 | -1 | 58* | 3 | -4 | -4 | -1
COc1ccc(N2CCN(C3CC(=O)N(Cc4ccccc4)C3=O)CC2)cc1 (stereo not drawn) | -2 | 1 | 4 | -4 | -1 | .
Cc1ccc(S(=O)(=O)Cn2nnnc2C(C(C)C)N2CCN(c3nc4ccccc4s3)CC2)cc1 (stereo not drawn) | -1 | 60* | -2 | -3 | 0 | 41
Cc1noc(C)c1C(=O)OC(C)C(=O)Nc1ccc([N+](=O)[O-])cc1C(F)(F)F (stereo not drawn) | . | -1 | 0 | . | 1 | .
CC1Cc2ccccc2N1C(=O)CSc1nc2cc3c(cc2cc1C#N)OCO3 (stereo not drawn) | 6 | 74* | -2 | 0 | -5 | 32
COc1ccccc1C(=O)Nc1nc(-c2ccc(S(=O)(=O)N3CCOCC3)cc2)cs1 | -1 | 52* | 0 | -5 | -1 | 23*
CC(C)N1Cc2nnn(Cc3ccc(F)cc3)c2-c2cc(F)ccc2S1(=O)=O | . | . | 4 | . | -2 | .
Cn1c(O)c(N=NC(=S)Nc2ccccc2F)c2cc(S(=O)(=O)N3CCOCC3)ccc21 | . | 9 | 0 | . | -2 | .
COc1ccccc1CNC(=O)COC(=O)c1cc([N+](=O)[O-])ccc1N1CCOCC1 | 3 | 79* | 9 | -1 | 6 | 90*
Cc1ccc2nc(-c3ccccc3)cc(C(=O)N3CCN(S(=O)(=O)c4c(C)noc4C)CC3)c2c1 | -2 | 70* | -1 | 1 | -2 | 19
CN1CCC(N(C)S(=O)(=O)c2ccc(NC(=O)COc3ccc(Cl)cc3)cc2)CC1 | 3 | -7 | 1 | 1 | 0 | .
Cc1nnc(-c2ccc(N3CCOCC3)c([N+](=O)[O-])c2)o1 | 0 | -1 | . | -6 | . | .
Oc1ccc2c(c1)OCC1(O)Cc3cc(O)c(O)cc3C21 (stereo not drawn) | . | -18 | 0 | . | 0 | .
CCCC(=O)Nc1nc(-c2ccc(OC)cc2)cs1 | -5 | 7 | -7 | -5 | 5 | .
COc1ccc(S(=O)(=O)N(C(=O)c2ccco2)c2cc3sc(=O)oc3c3ccccc23)cc1 | -1 | 90* | -5 | 27 | -6 | 33
SMILES | A3A deaminase | FAS-TE inh | NPR2 activator | APOBEC3G inh | NPR1 activator | FAS-TE conf
COc1ccc([N+](=O)[O-])cc1NC(=O)C(C)OC(=O)c1ccccc1C(=O)c1ccc(Cl)cc1 (stereo not drawn) | 4 | 58* | -10 | -4 | -3 | 31
CCCOc1ccc(NC(=O)CC2C(=O)N(CC)C(=S)N2Cc2cccs2)cc1 (stereo not drawn) | -2 | 59* | -5 | -4 | 2 | 65*
Cc1ccc2nc3c(nc2c1C)CCCC3 | -3 | 0 | -2 | -7 | 3 | .
CCn1c(=O)c([N+](=O)[O-])c(N2CCN(Cc3ccc4c(c3)OCO4)CC2)c2ccccc21 | -4 | 88* | -2 | -2 | -4 | 81*
Cc1nn(-c2ccccc2)c(N2CCCC2)c1/C=N/NC(=O)c1cc(-c2ccccn2)nc2ccccc12 | -2 | 77* | 7 | -7 | -1 | 26
COc1ccc(N(C(=O)CCl)C(C(=O)NCCc2ccccc2)c2cccs2)cc1Cl (stereo not drawn) | . | 64* | -12 | . | -35 | 33*
O=S1(=O)c2c(cccc2N2CCSCC2)Oc2ccccc2CN1Cc1cn(Cc2ccccc2C(F)(F)F)nn1 | . | . | -5 | . | -3 | .
COC(=O)CC#C[C@H](C)[C@@H](NS(C)(=O)=O)C1CCCCC1 | . | . | 2 | . | 2 | .
CC1=C(C(=O)Nc2nc3ccccc3s2)C(c2ccco2)C(C#N)=C(SCC(=O)NC2CCCCC2)N1 (stereo not drawn) | 1 | 77* | -3 | -3 | -5 | -3
COc1ccc2c(c1)[C@@]1(OCCC=C[C@H]1C)C(=O)N2Cc1ccccc1C(F)(F)F | . | . | -1 | . | -5 | .
CCn1c(SCC(=O)Nc2ncc(C(F)(F)F)cc2Cl)nnc1-c1ccccc1 | -5 | 70* | 0 | -10 | 1 | 73*
O=C(CC1C[C@H](C(=O)N2CCOCC2)[C@@]2(CCC3CCCC3)c3[nH]c4ccccc4c3CCN2C1=O)NCCC1=CCCCC1 (stereo partly drawn) | -5 | 73* | -4 | -7 | 0 | 39*
C[C@@H]1CN(c2ccc(N3CCNC[C@@H]3C)cc2C#N)CCN1Cc1ccccc1 | . | . | -1 | . | 5 | .
CCOC(=O)N=Nc1c2ccccc2c2nc3no[nH]c3nc12 | 3 | 87* | 3 | -1 | 3 | 43*
Cc1ccc(S(=O)(=O)/C(C#N)=C/c2c(N3CCN(C)CC3)nc3ccccn3c2=O)cc1 | -1 | 18 | -1 | 13 | 1 | .
Cc1cc(NS(=O)(=O)c2ccc(NC(=O)Cc3ccccc3)cc2)no1 | . | . | 2 | . | 4 | .

From PubChem
